Bioassay records (PubChem)
A selection follows.
aSyn 5UTR act: Activators via SNCA 5'UTR binding, MLPCN | alpha-synuclein 5'UTR reporter, activators screen | actives 7.1% (n = 300,000) | activity score, % (tested at 7.5 µM), hits read low; in the data active means activity score below about -60%
A number is an active result.

How did CCOC(=O)c1ccc(NC(=O)c2ccccc2)cc1 do in these assays?
aSyn 5UTR act: -252

What do the screens show for `O=[N+]([O-])c1cc(/C=N/O)ccc1Oc1ccccc1Cl`?
aSyn 5UTR act: -65

Results for Cc1ccc(NC(=O)c2c(Cl)nc3ccccn23)cc1 ?
aSyn 5UTR act: -153

Results for O=C(Nc1cccnc1)c1ccc(-c2ccc(Cl)cc2)o1 ?
aSyn 5UTR act: -190

Results for CCN(CC)S(=O)(=O)c1ccc(N2CCOCC2)c(NC(=O)c2cc(-c3ccccn3)nc3ccccc23)c1 ?
aSyn 5UTR act: inactive

What do the screens show for `O=C(Nc1ccc2oc(-c3cccc(F)c3)nc2c1)c1ccccc1F`?
aSyn 5UTR act: -120

How did Cc1ccc(-c2nc(-c3ccccc3)no2)cc1 do in these assays?
aSyn 5UTR act: inactive

How did COC(=O)/C(=C\c1ccc(O)cc1)c1nc2ccccc2[nH]1 do in these assays?
aSyn 5UTR act: -186

Results for CCOC(=O)c1cnc(SCC(C)C)nc1N ?
aSyn 5UTR act: -104

How did O=C(COc1ccccc1)Nc1ccc2c(c1)nc1n2CCSC1 do in these assays?
aSyn 5UTR act: -124.8

Results for CCOC(=O)N1CCN(c2ccc(C(=O)c3ccccc3)cc2F)CC1 ?
aSyn 5UTR act: -98.8

What do the screens show for `O=c1nc(/C=C/c2cc([N+](=O)[O-])ccc2Cl)cc(C(F)(F)F)[nH]1`?
aSyn 5UTR act: -67

Results for COc1cccc(NC(=O)COc2ccccc2)c1 ?
aSyn 5UTR act: -143.7

How did O=C(Nc1ncc([N+](=O)[O-])s1)c1cccs1 do in these assays?
aSyn 5UTR act: -106

What do the screens show for `Nc1c2c(=O)oc(-c3ccccc3)cc2nn1-c1ccccc1`?
aSyn 5UTR act: -182

How did CC(=O)NCc1ccc(-c2csc(-c3cccs3)n2)cc1 do in these assays?
aSyn 5UTR act: -126

Results for Cc1cnc(NC(=O)c2ccc(-c3nc4ccccc4s3)o2)s1 ?
aSyn 5UTR act: -84

What do the screens show for `O=C(c1cc(COc2ccc(F)c(F)c2)on1)N1CCSCC1`?
aSyn 5UTR act: -94

How did CC(=O)N1CCN=C1SCc1ccc(C(F)(F)F)cc1 do in these assays?
aSyn 5UTR act: -84.8

Results for CCN(CCn1cccn1)Cc1cn[nH]c1-c1ccc(-c2ccccc2)cc1 ?
aSyn 5UTR act: -67

What do the screens show for `CC(C)C(=O)Nc1ccc(NC(=O)c2cccs2)cn1`?
aSyn 5UTR act: -132

How did COc1ccc(Cl)cc1NC(=O)c1cnc2sccn2c1=O do in these assays?
aSyn 5UTR act: -106

Results for N#C/C(=C\C=C\c1ccccc1)C(=O)NCc1ccco1 ?
aSyn 5UTR act: -63.1

How did COc1ccccc1/C=C/C=N/n1c(-c2ccccn2)n[nH]c1=S do in these assays?
aSyn 5UTR act: -100

How did Cc1nn(-c2ccc3ccccc3c2)c(=O)c2ccccc12 do in these assays?
aSyn 5UTR act: -183

How did COc1ccc(C(=O)Nc2cc(C)on2)c(OC)c1 do in these assays?
aSyn 5UTR act: -141

How did Cc1nc(NC(=O)CCc2ccccc2)sc1C do in these assays?
aSyn 5UTR act: -86

What do the screens show for `O=C(NC(=S)Nc1ccc(F)cc1)C1CCCCC1`?
aSyn 5UTR act: -63

Results for CCn1cc(C(=O)NCc2ccco2)c(=O)c2cc(S(=O)(=O)N3CC(C)CC(C)C3)ccc21 (configuration not stated) ?
aSyn 5UTR act: inactive

What do the screens show for `C/C(=N\Nc1cccc2cccnc12)c1ccc(N)cc1`?
aSyn 5UTR act: -93

Results for CCS(=O)(=O)c1ncc(Cl)c(C(=O)Nc2ccc(S(=O)(=O)N3CCCC(C)C3)cc2)n1 (configuration not stated) ?
aSyn 5UTR act: inactive

How did O=[N+]([O-])c1ccc(N2CCN(c3ccccc3)CC2)nc1 do in these assays?
aSyn 5UTR act: -76

How did COc1ccc2cc(C(=O)Nc3ccccc3)sc(=O)c2c1OC do in these assays?
aSyn 5UTR act: -78

Results for Cc1ccc(C(=O)NNc2cc(N3CCCC3)nc(N3CCCC3)n2)cc1 ?
aSyn 5UTR act: inactive

What do the screens show for `O=C(Nc1ccc(F)cc1)Nc1cccnc1Cl`?
aSyn 5UTR act: -80.6

What do the screens show for `CC1CCCC(C)N1CCCNC(=O)c1cc2c(s1)-c1ccccc1OC2` (configuration not stated)?
aSyn 5UTR act: inactive

Results for Cc1cc(NS(=O)(=O)c2ccc(NC(=O)Nc3ccc4c(c3)OCO4)cc2)no1 ?
aSyn 5UTR act: -71

Results for O=C(NC(=S)Nc1ccccc1F)C1CCCCC1 ?
aSyn 5UTR act: -88

What do the screens show for `C=CCNc1nnc(Sc2ncccc2[N+](=O)[O-])s1`?
aSyn 5UTR act: -115

What do the screens show for `CC1CCN(c2c([N+](=O)[O-])nn(-c3ccc4c(c3)OCCO4)[n+]2[O-])CC1`?
aSyn 5UTR act: -98

How did Cn1c(SCC(=O)c2ccccc2)nnc1-c1cccc(N)c1 do in these assays?
aSyn 5UTR act: -62.0

Results for Cc1cc(N2CCN(C)CC2)nc2ccc(NC(=O)c3ccc(Br)o3)cc12 ?
aSyn 5UTR act: -102.8

What do the screens show for `Cc1ccc(-c2nn(-c3ccccc3)cc2/C=N/NC(=O)CSc2nnc(C)n2-c2ccccc2)cc1`?
aSyn 5UTR act: -124.5

How did Cc1cc(NC(=O)c2ccc([N+](=O)[O-])o2)ccc1NC(=O)c1ccco1 do in these assays?
aSyn 5UTR act: -110

Results for Cc1ccc(-n2c(C)nc3c(cnn3-c3ccc(C)c(C)c3)c2=O)cc1C ?
aSyn 5UTR act: -101

What do the screens show for `CCOc1ccc2nc(NC(=O)CSc3nc(SC)ns3)sc2c1`?
aSyn 5UTR act: -167
